Most compounds without a hit are left out; they make up all but 4.2% or so of the library.
GDH-TPI inh: GDH-TPI coupling enzyme inhibitors, primary screen, artefact control for M. tuberculosis FBA inhibitor project, biochemical, absorbance, full deck. actives 1.2% (n = 360,000). AID 588335, 2011. inhibition, % at 4.8 µM. GDH-TPI coupled enzyme counterscreen, NADH absorbance;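 further: 0% = DMSO wells and 100% = wells lacking the enzyme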
RecA intein inh: Mtb RecA intein splicing inhibitors, primary screen, biochemical, fluorescence, HTS; Protein RecA (Mycobacterium tuberculosis (strain ATCC 25618 / H37Rv)), P9WHJ3; cell-free RecA intein splicing; inhibition, % (no concentration beside the values); actives 0.75% (n = 290,000); AID 2221, 2009; in the data active means inhibition above about 30%;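 further: 0% = vehicle wells and 100% = reference inhibitor control wells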
Target sequence (P9WHJ3 whole entry, looked up): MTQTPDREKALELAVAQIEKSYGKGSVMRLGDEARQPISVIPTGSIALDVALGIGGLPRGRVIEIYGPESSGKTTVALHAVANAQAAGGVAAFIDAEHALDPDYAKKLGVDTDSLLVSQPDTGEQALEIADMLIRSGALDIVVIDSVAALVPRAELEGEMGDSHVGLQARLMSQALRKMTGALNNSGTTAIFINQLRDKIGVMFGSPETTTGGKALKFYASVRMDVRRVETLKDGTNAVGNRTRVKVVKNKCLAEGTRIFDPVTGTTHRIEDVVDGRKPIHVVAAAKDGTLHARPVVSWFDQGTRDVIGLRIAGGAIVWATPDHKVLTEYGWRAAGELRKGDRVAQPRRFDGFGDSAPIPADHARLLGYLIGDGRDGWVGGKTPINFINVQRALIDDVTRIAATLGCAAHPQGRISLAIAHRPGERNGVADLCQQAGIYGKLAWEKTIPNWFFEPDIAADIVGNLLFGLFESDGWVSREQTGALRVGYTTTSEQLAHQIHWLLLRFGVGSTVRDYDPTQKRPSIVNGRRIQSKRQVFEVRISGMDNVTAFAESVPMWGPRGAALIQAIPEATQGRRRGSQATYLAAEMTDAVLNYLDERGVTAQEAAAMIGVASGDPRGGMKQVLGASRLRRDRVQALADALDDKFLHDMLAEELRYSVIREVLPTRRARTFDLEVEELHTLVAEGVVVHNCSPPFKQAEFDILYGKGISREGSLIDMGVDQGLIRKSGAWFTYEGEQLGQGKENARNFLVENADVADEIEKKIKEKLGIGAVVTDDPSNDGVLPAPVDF
Mtb FBA inh: Mtb FBA enzyme inhibitors, primary screen, biochemical, fluorescence, strain H37Rv; AID 588726, 2011; purified M. tuberculosis FBA, fluorescence read-out; actives 2.3% (n = 360,000); inhibition, % at 1 µM; Fructose-bisphosphate aldolase (Mycobacterium tuberculosis (strain ATCC 25618 / H37Rv)), …; in the data active means inhibition above about 27%;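 further: 0% = vehicle and 100% = reference inhibitor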
CCHFV vOTU inh: CCHFV vOTU protease inhibitors, primary screen, biochemical, Pep-AMC substrate, fluorescence. Crimean-Congo hemorrhagic fever virus L polyprotein viral ovarian tumor (vOTU) protease …. inhibition, % at 11.5 µM. actives 0.55% (n = 370,000). AID 651958, 2012; further: 0% = vehicle wells with enzyme and 100% = no enzyme wells
The depositor's hits bear a star; . = no result given; + = active, no number. Unless noted, no stated cut-off is given here; in the data, active means inhibition above about 30%; inactive means the rest.

SMILES	GDH-TPI inh	RecA intein inh	Mtb FBA inh	CCHFV vOTU inh
Cn1c2ccccc2c(=O)c2cc(NCCCN3CCOCC3)ccc21	23	.	+	-244
CC(=O)C1CCC2C3CC=C4CC(SC(=N)N)CCC4(C)C3CCC12C (centres undefined)	-1	.	1	10
COc1ccc(-c2oc3ccccc3c(=O)c2OC(C)=O)cc1	46*	-23	+	-168
Cc1cc(C)cc(OCc2ccc(C(=O)NN)o2)c1	10	2	-1	-12
CN1C2CCC1/C(=C/c1ccccn1)C(=O)/C2=C\c1ccccn1	46*	.	-3	-2
CCOC(=O)C(=CNc1cc(C)ccc1[N+](=O)[O-])C(=O)OCC	10	1	-3	5
COc1cc(C)c(/C=C/C(C)=C/C=C/C(C)=C/C(=O)O)c(C)c1C	61*	4	-1	7
Cc1ccc(/C=N/NC(=O)c2ccccn2)o1	28	-6	0	8
CCCN(CCC)C(=O)c1cc2c(=O)[nH]c3ccc(C)cc3c2s1	4	0	5	7
O=c1c2nncn2c2cc(C(F)(F)F)ccc2n1CCNc1ncc(C(F)(F)F)cc1Cl	3	3	0	-11
Cn1c(/C(C#N)=C/Nc2ccccn2)nc2ccccc21	31*	-188	4	-9
CCN(CC)c1nc2c(s1)C(=O)CC(C)(C)C2	35*	-1	-2	15
CCCc1[nH]nc2c1C(c1ccc(O)c(OC)c1)C(C#N)=C(N)O2 (centres undefined)	-9	79*	0	1
Cc1cc(=O)oc2c3c(cc(OCC(=O)NCc4ccco4)c12)OC(C)(C)CC3	13	1	+	-162
COc1cc(C(O)c2nc(-c3ccc(N(C)C)cc3)cs2)ccc1F (centres undefined)	10	.	-2	.
O=C(Nc1ccc(S(=O)(=O)N2CCOCC2)cc1)c1ccc([N+](=O)[O-])o1	32*	-3	-1	14
Cc1ccc(C(=O)N/N=C/C=C/c2ccccc2)o1	52*	1	6	11
CCn1c(SCC(=O)Nc2oc(-c3ccccc3)c(-c3ccccc3)c2C#N)nnc1-c1ccco1	14	.	-2	19
CC(=O)c1ccc(N2CCN(C(=O)c3ccc4c(=O)n(-c5ccccc5)c(=O)[nH]c4c3)CC2)cc1	35*	0	0	7
CN(C)c1ccc(C(=O)OCC(=O)c2ccc[nH]2)cc1	31*	.	1	10
c1ccc2c(c1)nc(Nc1ccc(N3CCCCC3)cc1)c1nncn12	44*	-6	2	15
O=C(CN(C(=O)CCC(=O)Nc1ccccn1)c1ccc(F)cc1)NCc1ccc(F)cc1	-7	-3	1	-1
COc1ccc(CNC2CCSc3ccccc32)cc1OC (centres undefined)	-17	1	1	7
COc1ccc(C=C2NC(=O)NC2=O)cc1O	43*	.	-2	-3
Cc1c(C(=O)N2CCOCC2)sc(NC(=O)c2ccc3c(c2)OCO3)c1C#N	45*	-5	-2	4
SMILES	GDH-TPI inh	RecA intein inh	Mtb FBA inh	CCHFV vOTU inh
Cc1cc(C)c(C(=O)COC(=O)C2CC3CCCC(C2)C3=O)c(C)c1 (centres undefined)	5	-1	5	-1
COc1ccc(/C=C/C(=O)N/C(=C\c2ccco2)C(=O)NCCc2nc3ccccc3[nH]2)cc1	34*	6	-3	-5
Cc1cccc2c(N=NC(=O)C(C)n3cnc4ccccc4c3=O)c(O)[nH]c12 (centres undefined)	35*	1	-3	13
C=CCn1cc(C(=O)NCCCOC)c(=O)c2cc(S(=O)(=O)N(CC)CC)ccc21	12	-6	1	-1
CCOC(=O)c1ccccc1NC(=O)c1cc2sccc2n1C	32*	-2	7	-3
CCN1C(=O)/C(=C\N(C)C)c2ccccc21	32*	3	-2	-6
C=CCN1C(=O)[C@@H](CC(=O)NCCc2ccccc2OC)[C@]2(C(=O)OC)CCCCC=C12	.	.	.	-1
COC(=O)c1ccc2cc(F)cc(C)c2n1	.	.	11	-1
O=C(Nc1cccc(S(=O)(=O)N2CCCCC2)c1)c1ccc2c(=O)n3c(nc2c1)CCCCC3	5	8	1	0
C[C@@H]1CCN(C2CC2)S(=O)(=O)c2ccc(N3CCC[C@H]3CO)cc2O1	.	.	.	-5

From PubChem
